# Screening data: PubChem BioAssay, several laboratories
# Rows were chosen to be rich in hits. Some 1.4% of all compounds tested hit in one or more screens of this group.
# Phagocytosis inh – blocks phagocytosis by macrophages | J774A.1 macrophage IgG-bead phagocytosis, imaging | inhibition, % at 5 µM | 0.07% of 110,000 active;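 active = inhibition above the mean of the plate negative controls plus 5 SD, cut at about 13% in these data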;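 note: phagocytic index as fraction of beads internalized from green versus red external bead signal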
# NFkB transloc inh – blocks IL-1B driven NFkB nuclear translocation in HUVEC cells | HUVEC IL-1B NFkB p65 nuclear translocation imaging | inhibition, % at 2 µM | 0.43% of 94,000 active | AID 796;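 active = inhibition above about 30% together with a positive call from visual inspection of the well image, limit read from the data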;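 note: nuclear over cytoplasmic p65 intensity ratio measured by imaging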
# Pyk2 oligo antag – Pyk2 (human) oligomerization antagonism; Q14289; Q293 cells, Pyk2 FERM NanoBiT luminescence; hits give low values; z-score (the deposit names both 25 µM and 10 µM); 0.83% of 99,000 active; AID 1347419;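 active = Z-score of -3 or lower, scaled per plate to the spread of control and sample wells; inactive = z-score above -3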;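 note: negative z-score means lost luminescence so less FERM oligomerization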
# Target sequence (Q14289 whole entry, looked up): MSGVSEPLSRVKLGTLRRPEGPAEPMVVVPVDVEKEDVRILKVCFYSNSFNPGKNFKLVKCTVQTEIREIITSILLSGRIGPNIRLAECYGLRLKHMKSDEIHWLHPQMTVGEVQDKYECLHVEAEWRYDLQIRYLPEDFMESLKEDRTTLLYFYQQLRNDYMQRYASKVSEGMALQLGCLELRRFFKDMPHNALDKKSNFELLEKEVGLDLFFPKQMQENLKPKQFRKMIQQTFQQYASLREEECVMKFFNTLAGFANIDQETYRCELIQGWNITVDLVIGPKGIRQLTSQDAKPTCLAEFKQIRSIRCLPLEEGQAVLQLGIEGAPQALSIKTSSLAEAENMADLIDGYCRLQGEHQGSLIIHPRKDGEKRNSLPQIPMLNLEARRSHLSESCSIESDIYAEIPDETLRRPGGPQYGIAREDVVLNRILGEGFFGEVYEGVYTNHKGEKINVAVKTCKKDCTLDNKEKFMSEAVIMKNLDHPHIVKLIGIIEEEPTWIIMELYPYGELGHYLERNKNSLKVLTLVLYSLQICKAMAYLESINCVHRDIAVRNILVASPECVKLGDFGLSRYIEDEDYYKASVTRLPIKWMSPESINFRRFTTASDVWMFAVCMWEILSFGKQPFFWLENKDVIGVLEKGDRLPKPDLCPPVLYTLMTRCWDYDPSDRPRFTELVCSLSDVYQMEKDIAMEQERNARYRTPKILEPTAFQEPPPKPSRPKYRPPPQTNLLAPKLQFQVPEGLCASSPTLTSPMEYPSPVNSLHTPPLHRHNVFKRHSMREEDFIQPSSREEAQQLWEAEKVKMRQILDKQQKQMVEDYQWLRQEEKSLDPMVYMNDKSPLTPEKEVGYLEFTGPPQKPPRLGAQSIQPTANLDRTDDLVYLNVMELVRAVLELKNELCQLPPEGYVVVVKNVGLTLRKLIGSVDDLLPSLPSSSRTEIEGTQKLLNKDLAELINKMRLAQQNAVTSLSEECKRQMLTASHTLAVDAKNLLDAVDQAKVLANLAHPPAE
# HUVEC tox IL1B – toxic to HUVEC cells under IL-1B stimulation; HUVEC cell count loss, Hoechst imaging, IL-1B stimulated; cell count reduction, % at 2 µM; 0.41% of 94,000 active; AID 845;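 active = cell count reduction more than 3 SD above the screen-wide mean, cut at about 70% in these data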
# IL1B NFkB pot – enhances IL-1B driven NFkB nuclear translocation | HUVEC IL-1B NFkB p65 nuclear translocation imaging | activation, % at 2 µM | 0.3% of 94,000 active;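 active = activation above 40%, about the mean plus 3 SD, also judged a hit on visual image review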;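 note: percent activation is computed from the nuclear over cytoplasmic p65 intensity ratio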
# Numbers stand for hits; - = inactive; . = no result given; [ ] = dose if it differs, or a comment.
SMILES,Phagocytosis inh,NFkB transloc inh,Pyk2 oligo antag,HUVEC tox IL1B,IL1B NFkB pot
O=S(=O)(c1ccc2oc3ccccc3c2c1)N1CCCC1,.,-,-,-,-
COc1cc(/C=C/C(=O)OCC(=O)N2CCc3ccccc3C2)ccc1O,66.2[artifact],.,.,.,.
O=C(NCC1OCCc2ccccc21)c1ccco1 (stereo not drawn),-,-,-,-,53.3
Cc1ccc(OCC(=O)N2CCCCCC2)c(C)c1,-,-,-,86,-
Cc1ccc(Cl)cc1N1CCN(S(=O)(=O)c2ccc3c(c2)OCCO3)CC1,-,-,-4.2,-,-
CCN(CC)C(=O)CSc1nc2cc3c(cc2c(=O)n1Cc1ccc2c(c1)OCO2)OCO3,-,.,-3.1,.,.
CCCCn1c(Cc2ccccc2)nnc1SCC(=O)Nc1cc(C)on1,.,-,-,-,-
CCCNC(=O)NC(=O)CSc1nc2cc(C(=O)OC)ccc2c(=O)n1-c1ccccc1,-,-,-3.1,-,-
C=CCn1c(=O)c2c3c(sc2n2c(Nc4ccccc4)nnc12)CCCC3,-,-,-3.72,-,-
CN(C)S(=O)(=O)N1CCN(S(=O)(=O)N(C)C)CC1,.,-,-,-,-
COc1cccc(Nc2nnc(SCc3cc([N+](=O)[O-])cc4c3OCOC4)s2)c1,-,-,-3.3,-,-
O=C(Nc1cc(Sc2ccccn2)cc([N+](=O)[O-])c1)c1ccc(Cl)cc1,.,-,-3.7,-,-
Cc1cc(C(=O)COC(=O)CN(C)S(=O)(=O)c2ccc(Cl)cc2)c(C)n1Cc1cccs1,-,-,-,-,-
COc1ccc(-c2cc(C(=O)N3CCCc4ccccc43)no2)cc1OC,-,-,-,-,-
CCOC(=O)c1sc(NC(=O)c2ccccc2)cc1C,-,-,-,-,-
CCOc1cc(C2CC(=O)N3CN(C4CCCCC4)CSC3=C2C#N)ccc1O (stereo not drawn),-,-,.,-,-
COc1ccccc1C(=O)NC(=S)Nc1ccc(NC(=O)c2cccs2)cc1,-,.,.,.,.
CC(=O)Nc1nnc(SCc2ccc(F)cc2)s1,.,-,-,80,-
Cc1ccc(NC(=O)CSC2=C(C#N)C(c3ccco3)C3=C(CC(C)(C)CC3=O)N2)cc1 (stereo not drawn),-,-,-3.4,-,-
CCOC(=O)C1=C(c2cccc(F)c2)NC(=S)NC1C (stereo not drawn),-,-,-,-,-
CCn1c(N2CCN(CC(=O)Nc3cccc(C)c3C)CC2)nc2ccccc21,-,-,-,-,-
Cc1nc2c(n1O)CCC/C2=N\O,-,-,-,-,49
Cc1cc2ccccc2n1CCNC(=O)C1CCCC1,.,-,-,-,-
Cc1ccc(CNC(=O)CCCn2c(=O)c3ccccc3n(CC(=O)NCc3ccco3)c2=O)cc1,.,-,-,-,-
COc1ccc(-c2nc3c(n2O)CCC/C3=N\O)cc1,-,-,-,-,-
SMILES,Phagocytosis inh,NFkB transloc inh,Pyk2 oligo antag,HUVEC tox IL1B,IL1B NFkB pot
COC(=O)c1[nH]c2cc(OC)ccc2c1NC(=O)CCN1CCSCC1,.,-,-,-,-
COc1cc2c(cc1NC(=O)/C=C/c1ccccc1)oc1ccccc12,-,-,-,-,-
CCOC(=O)c1ccc2[nH]c3c(c2c1)CCCC3C(=O)OCC (stereo not drawn),-,-,-,-,-
Cc1sc2ncnc(N[C@@H](Cc3c[nH]c4ccccc34)C(=O)O)c2c1C,-,.,.,.,.
CCc1ccccc1N1C(=O)c2cccc3c(N4CCOCC4)c([N+](=O)[O-])cc(c23)C1=O,.,-,-3,-,-
COc1ccc(-c2nnc(NC(=O)c3ccc(S(=O)(=O)N4CCCc5ccccc54)cc3)o2)cc1,-,-,-3.74,-,-
Cc1ccc(CN(C(=O)Cn2nnc3ccccc32)C(C(=O)NCc2ccco2)c2cccs2)cc1 (stereo not drawn),-,-,-,-,-
O=C1CCCN1CCCNc1ncnc2c1[nH]c1ccc(Cl)cc12,-,-,-,-,-
COc1ccc(OC)c(N(CC(=O)NC2CC2)S(=O)(=O)c2ccc(C)cc2)c1,-,-,-,-,-
CCc1ccc(NC(=O)CSC2=C(C#N)C(c3ccco3)C3=C(CCCC3=O)N2)cc1 (stereo not drawn),-,-,-,-,-
COc1ccc(C(C)=O)cc1CSc1nc2ccccc2c(=O)n1-c1ccccc1C,-,.,.,.,.
O=C(c1cn(-c2ccccc2)nc1-c1ccncc1)N1CCCCC1,-,-,-,92,-
COc1cc(S(=O)(=O)Nc2cccc(C(=O)O)c2)c(OC)cc1Cl,-,49,-,88,-
CCOC(=O)c1c(C)n(C)c2ccc(OC)c(NC(=O)CN3CCN(C4CCCCC4)CC3)c12,-,-,-,87,-
COc1ccc(OC)c(NC(=O)CSc2nnc(CNC(=O)COc3ccc(Cl)cc3)o2)c1,-,-,-,-,-
Cc1nn(Cc2ccccc2)c(C)c1NC(=O)CSc1nc(C2CC2)nc2c1cnn2-c1ccccc1,-,46,-,-,-
CCCc1ccc(Oc2cn[nH]c2-c2ccc(O)cc2O)cc1,-,-,-,-,-
CC12C=CC3(O1)C(C(=O)N(c1cccnc1)C3C(=O)NC1CCCCC1)C2C(=O)Nc1ccccc1 (stereo not drawn),-,31,-,-,-
CC(=O)Oc1ccc2ccccc2c1C(NC(=O)Cc1ccccc1)c1ccccc1Cl (stereo not drawn),-,-,-4.41,-,-
CCOC(=O)C1=C(c2ccccc2)NC(SCC(=O)Nc2cccc(C)c2)=C(C#N)C1c1ccco1 (stereo not drawn),-,-,-4,-,-
COc1ccccc1NC(=O)CSc1nnc(CNC(=O)COc2ccc(Cl)cc2)o1,-,-,-,-,40
COc1ccccc1-n1c(C)nnc1SCC(=O)Nc1cccc(C(C)=O)c1,-,96.5,-,80.5,-
O=S(=O)(NC1=NCCC1)c1ccc(F)cc1,-,-,-,-,-
CCOC(=O)N1CCC(NC(=O)C2CCN(c3ccc(N4CCOCC4)nn3)CC2)CC1,-,-,-,-,-
O=C(NC1CCN(C(=O)N2c3ccccc3Sc3ccccc32)CC1)c1ccccc1F,.,-,-,-,-
SMILES,Phagocytosis inh,NFkB transloc inh,Pyk2 oligo antag,HUVEC tox IL1B,IL1B NFkB pot
CCCCn1c(=O)[nH]c(=O)c2c1nc(-c1ccsc1)n2Cc1ccccc1,.,-,-3.1,-,-
CCC1CCCCN1C(=O)CSc1nnc(-c2ccc(Cl)cc2)o1 (stereo not drawn),-,-,.,-,-
COc1ccc(C2CC(c3ccccc3)Nc3nc(NC(=O)c4cccs4)nn32)cc1 (stereo not drawn),-,-,-3.5,-,-
COc1ccc(C(=O)Nc2nnc(-c3cccs3)s2)cc1,-,-,-,-,-
CC(C)c1ccc(-c2nc(N3CCCCCC3)nc3n[nH]c(N)c23)cc1,-,-,-4.3,-,-
COc1ccc(-c2[nH]nc3oc(=O)cc(C)c23)cc1,-,-,-,-,-
CCC1CCCCN1C(=O)CSc1nnc(-c2ccc(Cl)s2)o1 (stereo not drawn),-,-,-,87,-
Cc1ccc(C)c(N2CCN(S(=O)(=O)c3ccc4[nH]c(=O)c(=O)[nH]c4c3)CC2)c1,-,-,-,-,-
O=C(NC1CCCC1)C(c1ccccc1)N(Cc1ccc2c(c1)OCO2)C(=O)Cc1cccs1 (stereo not drawn),.,-,-3.1,-,-
COc1ccc(N2C(=O)c3ccccc3NC2c2ccc(OC)c(COc3ccccn3)c2)cc1 (stereo not drawn),-,.,.,.,.
N#CC1=C(SCc2ccccc2)NC2=C(C(=O)CCC2)C1c1ccc2c(c1)OCO2 (stereo not drawn),-,-,-,-,-
